Only a selection was taken, and hits are over-represented in it overall.
mcGAS RapidFire = inhibitors of Mus musculus cyclic GMP-AMP synthase, initial high-throughput assay, cell-free, RapidFire MS; Q8C6L5; recombinant mouse cGAS, cGAMP by RapidFire MS; inhibition, % at 12.5 µM; 130,000 compounds, 0.18% hits; AID 1259397, 2018;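 active = inhibition of cGAS enzyme activity at or above 60%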;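 note: enzyme stimulated by 45 bp dsDNA with ATP and GTP substrates; cGAMP share of summed cGAMP plus half ATP and half GTP signals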
Target sequence (Q8C6L5 whole entry, looked up): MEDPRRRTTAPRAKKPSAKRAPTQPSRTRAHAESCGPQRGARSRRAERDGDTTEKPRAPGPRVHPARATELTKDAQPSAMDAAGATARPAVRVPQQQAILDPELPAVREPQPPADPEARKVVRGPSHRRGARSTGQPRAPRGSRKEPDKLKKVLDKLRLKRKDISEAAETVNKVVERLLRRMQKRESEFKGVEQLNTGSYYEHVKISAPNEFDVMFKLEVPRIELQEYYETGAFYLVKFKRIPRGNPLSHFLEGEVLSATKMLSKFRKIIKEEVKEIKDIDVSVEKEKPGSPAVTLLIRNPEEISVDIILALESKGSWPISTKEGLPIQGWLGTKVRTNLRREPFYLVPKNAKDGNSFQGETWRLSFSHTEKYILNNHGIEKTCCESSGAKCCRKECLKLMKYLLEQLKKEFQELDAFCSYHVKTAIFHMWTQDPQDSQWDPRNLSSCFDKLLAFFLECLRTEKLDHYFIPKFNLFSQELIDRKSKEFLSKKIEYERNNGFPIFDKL
Active calls of the source: *; ! = a repeat was not active.

SMILES	mcGAS RapidFire
C=CCNC(=O)C(C)N1CCN(C(=O)COc2cccc(C)c2C)CC1 (centres undefined)	-9
CCCCCCC(C)OC(=O)COc1ccc(Cl)cc1Cl (centres undefined)	-8
c1cc(CN2CCSC3(CCCCC3)C2)no1	1
O=C(c1cc([N+](=O)[O-])c[nH]1)C(Cl)(Cl)Cl	-9
CCC(C)(C)C(=O)NC1CCSC1=O (centres undefined)	6
Cc1cc(NC2CN3CCC2CC3)ccc1-n1cnnn1 (centres undefined)	-6
O=C(Nc1ccncc1)c1cccn(Cc2c(F)cccc2Cl)c1=O	-2
CC(=NNP(=S)(c1ccccc1)c1ccccc1)c1ccc(C#N)cc1	-8
CN1CCN2CCN(C(=O)CCc3cc(=O)[nH]o3)CC2C1 (centres undefined)	-5
Clc1cccc(CN2CCNCC2)c1Cl	-14
c1cncc(N2CCN(Cc3cc4n(n3)CCNC4)CC2)c1	-2
O=C(O)COc1ccc(Cl)cc1Cl	96*
COc1cccc([C@@H]2CN(C(=O)N3CCOCC3)[C@@H]3C4CCN(CC4)[C@@H]32)c1	-17
CC(=O)OCC1=C(C(=O)O)N2C(=O)[C@@H](NC(=O)CCCC(N)C(=O)O)C2SC1 (some centres undefined)	73*!
